# A selection: hits, their analogues and other compounds. The true share with any hit is near 9%.
# IMPase Li inh = qHTS Assay for Identifying the Cell-Membrane Permeable IMPase Inhibitors: Potentiation with Lithium; CHO-M1 cells, IP1 TR-FRET (IP-One), carbachol + lithium; Potency, µM (titrated, usually from 59.4 µM), without a hit: at the top dose activity, negative = IMPase inhibition, hits mostly inhibitors; 210,000 compounds, 0.35% hits;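 further: IP1 builds up when IMPase is blocked and the TR-FRET signal falls; plate controls were basal vehicle for no effect and high inhibitor control for full effect; nearly all actives have a fitted effect of over 50% in size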
#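 CHO cells stably expressing M1 receptor (2000/well) were cultured 16–30 h, then exposed to compounds with a small lithium addition for 30 min at 37C. IP1 was measured by TR-FRET competition; AC50 from Hill fits.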
# Luc counter = Counterscreen for Luciferase (Kinase-Glo TM) Inhibition; Luciferin 4-monooxygenase (Photuris pensylvanica), Q27757; AID 1379, 2008; 200,000 compounds, 0.28% hits; Potency, µM (doses to about 38.3 µM), without a hit: at the top dose activity change, negative = inhibition, hits mostly inhibitors; Kinase-Glo luciferase, ATP luminescence, 8 min; further: nearly all actives have a fitted effect of over 60% in size
#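 Compounds were added to a substrate mix at pH 7.2 (50 mM imidazole, 10 uM ATP, within the enzyme's linear range), followed by Kinase-Glo detection reagent; luminescence was measured after 8 minutes at ambient temperature.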
# HPGD inh = qHTS Assay for Inhibitors of HPGD (15-Hydroxyprostaglandin Dehydrogenase); 15-hydroxyprostaglandin dehydrogenase [NAD(+)] (Homo sapiens), P15428; purified HPGD, NADH fluorescence kinetic, PGE2 substrate; Potency, µM, for inactives: top-dose activity change, negative = inhibition, actives largely listed as inhibitors; 150,000 compounds, 4.3% hits; AID 894, 2007; active means well fitted inhibition curve with a large enough effect, not every such curve was filed as active; inconclusive means small, poorly fitted or top-dose-only effect, or another doubt; inactive means no such curve, though single readings can be large or run the other way
# Target sequence (P15428 whole entry, looked up): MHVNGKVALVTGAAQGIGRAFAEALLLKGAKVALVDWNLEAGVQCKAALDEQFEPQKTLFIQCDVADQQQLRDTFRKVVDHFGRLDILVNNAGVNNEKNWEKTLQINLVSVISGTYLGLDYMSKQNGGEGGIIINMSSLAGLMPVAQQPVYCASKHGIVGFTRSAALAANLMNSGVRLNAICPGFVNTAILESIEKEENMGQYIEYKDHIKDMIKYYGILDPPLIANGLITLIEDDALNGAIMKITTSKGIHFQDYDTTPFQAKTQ
#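 20 nM HPGD preincubated 15 min at room temperature with compound in 50 mM Tris-HCl pH 8, 0.01% Tween 20. Started with 1 mM NAD+ and 30 uM prostaglandin E2; NADH fluorescence (360/450 nm) read 5 times over 30-s intervals, last minus first.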
# ALDH1A1 block = qHTS Assay for Inhibitors of Aldehyde Dehydrogenase 1 (ALDH1A1) | Purified ALDH1A1, NADH fluorescence, propionaldehyde substrate | Potency, µM (top dose mostly 75.3 µM), inactives show at the top dose activity, negative = inhibition, usual class: inhibitors | 220,000 compounds, 7.3% hits | AID 1030, 2008; active means well fitted inhibition curve with a large enough effect, not every such curve was filed as active; inconclusive means small, poorly fitted or top-dose-only effect, or another doubt; inactive means no such curve, though single readings can be large or run the other way;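 further: plate controls were no enzyme wells and a reference inhibitor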
# Target sequence (P00352 whole entry, looked up): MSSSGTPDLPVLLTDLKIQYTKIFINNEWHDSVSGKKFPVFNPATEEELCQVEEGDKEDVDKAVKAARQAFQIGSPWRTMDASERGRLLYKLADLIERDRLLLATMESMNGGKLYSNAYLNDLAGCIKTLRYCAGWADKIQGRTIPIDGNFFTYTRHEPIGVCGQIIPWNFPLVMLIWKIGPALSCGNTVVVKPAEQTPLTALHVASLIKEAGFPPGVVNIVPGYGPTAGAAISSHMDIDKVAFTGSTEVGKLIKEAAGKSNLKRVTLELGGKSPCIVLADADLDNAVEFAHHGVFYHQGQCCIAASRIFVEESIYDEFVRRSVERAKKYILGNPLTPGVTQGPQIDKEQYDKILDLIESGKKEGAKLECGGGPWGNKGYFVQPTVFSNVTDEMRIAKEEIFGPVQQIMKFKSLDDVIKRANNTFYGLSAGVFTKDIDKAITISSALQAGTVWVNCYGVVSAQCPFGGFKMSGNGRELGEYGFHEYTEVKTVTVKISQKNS
# Lamin A splicing = qHTS Assay for Modulators of Lamin A Splicing | Potency, µM (top dose mostly 46.1 µM), inactives show at the highest dose ratio change, negative = inhibition, actives largely listed as inhibitors | 200,000 compounds, 0.01% hits | HeLa LMNA splicing GFP/RFP minigene ratio, 48 h; active means well fitted inhibition curve with a large enough effect in the signal ratio, with a control signal flat, not every such curve was filed as active; inconclusive means small, poorly fitted or top-dose-only effect, or effect the other way, or a change in a side signal; the % refers to the signal ratio
#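 S3 HeLa stable clones carrying a lamin A-EGFP splicing minigene plus DsRed2 were seeded at 600 cells/well in Opti-MEM with 2% FBS, pin-dosed and incubated 48 h at 37°C. Acumen cytometry (488 nm) gave the GFP/RFP total-intensity ratio.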
# Starred values were filed as active, the others as inactive; u = inconclusive; x = not tested or not shown; ! = not active in a repeat; [ ] = remark or other dose. Unless noted, the call rests on the fitted dose curve; in most records, active means well fitted curve in the direction sought with a large enough effect; inconclusive means small, poorly fitted or top-dose-only effect, or another doubt; inactive means no such curve, though single readings can be large; an effect the other way counts as inactive or inconclusive. Unless noted, on the % scale 0 is the no-effect control and ±100 the full control effect; potency means the concentration at half of the fitted maximal effect.
SMILES,IMPase Li inh,Luc counter,HPGD inh,ALDH1A1 block,Lamin A splicing
CCOc1ccccc1NC(=O)CSc1nnnn1-c1ccc(C(=O)OC)cc1,15%[38.3 µM],-6%,-21%,-5%,-2%
C=CCSc1nnc(-c2cnn(-c3ccccc3)c2-n2cccc2)n1C,53%[38.3 µM],-3%,u,-10%,15%
O=C1/C(=C\c2ccco2)SC(=S)N1c1ccccc1,-4%,0%,-19%,8.9µM*,1%
O=C(O)CC[C@H](NC(=O)c1ccccc1C(=O)O)C(=O)O,4%,-4%,-2%,-5%,u
CCCCCNC(=O)C1CCC(Cn2c(=S)[nH]c3ccccc3c2=O)CC1 (centres undefined),16%,1%,x,7%,x
O=[N+]([O-])c1ccc(C(=S)N2CCN(c3ccc(F)cc3)CC2)cc1,18%,2%,x,10µM*,u
O=C(c1ccccc1)[C@@H]1O[C@H]1c1ccc(-c2ccccc2)cc1,11%,-4%,u,-29%,x
O=C(CSc1n[nH]c(-c2ccccc2)n1)c1ccc(O)c(O)c1,-8%[38.3 µM],-2%,3.5µM*,-2%,u
O=C(Nc1ccccc1)N1CCCN(Cc2ccccc2F)C1,5%[38.3 µM],-4%,25µM*,2%,4%[0.0737 µM]
O=[N+]([O-])c1ccc(Oc2ccc(Oc3ccc(C(F)(F)F)cn3)cc2)nc1,x,x,x,-7%,x
CN(CCCNS(=O)(=O)c1cccc2cccnc12)Cc1ccccc1,6%[38.3 µM],-1%,-12%,14µM*,-5%
O=C(Nc1ccc(Cl)cc1)OCc1cc(-c2ccccc2Cl)on1,-2%[38.3 µM],0%,-4%,4µM*,-6%
Cc1ccc(C(=O)Nc2cc(-c3ccn[nH]3)c(C)n(N)c2=O)cc1,-7%,-3%,x,1%,u
CCOC(=O)N1CCN(C(=O)c2ccccc2CCc2ccccc2)CC1,15%[38.3 µM],1%,-6%,6.3µM*,14%
CCn1c(=O)c2ccccc2n2c(SCC(=O)N3CCCc4ccccc43)nnc12,5%[38.3 µM],-1%,-7%,u,0%
Cc1ccc(S(=O)(=O)N2CCC(C(=O)Nc3nnc(-c4ccc(F)cc4)s3)CC2)cc1,u,-2%,-11%,5%,-5%
COc1ccc(NC(=S)NNC(=S)Nc2cccc(C(F)(F)F)c2)cc1,x,x,x,0.45µM*,x
Cc1cccc(C)c1N(CC(=O)Nc1cccc(N(C)S(C)(=O)=O)c1)S(C)(=O)=O,1%[38.3 µM],3%,-14%,22µM*,8%
CC(C)N=C1NN=C(c2ccc(F)cc2)CS1,4%,10µM*,x,u,x
CC(C)CC(=O)NC(=S)N1CCN(c2ccc([N+](=O)[O-])cc2Cl)CC1,3%,6%,-9%,u,u
CCCCc1cc2c(cn1)=C(OC(=O)C1CCCC1)C(C)(OC(=O)CC)C(=O)C=2 (centres undefined),7%,-4%[7.66 µM],-3%,u,u
Cc1ccc(S(=O)(=O)NCCCNc2ccc([N+](=O)[O-])cc2)cc1,21%,4%,x,14µM*,2%[46 µM]
CC1CN(c2ccccc2)C(=O)CS1 (centres undefined),25%[38.3 µM],3%,16µM*,15µM*,12%
O=C(NCCNc1ccc([N+](=O)[O-])cc1C(F)(F)F)c1ccccc1,25%,5%,-26%,10µM*,u
Cc1ccc2cc(CN(Cc3cccs3)Cc3nnnn3CC3CCCO3)c(=O)[nH]c2c1C (centres undefined),31%[38.3 µM],-1%,u,u,-4%
SMILES,IMPase Li inh,Luc counter,HPGD inh,ALDH1A1 block,Lamin A splicing
COc1cc(O)oc1C=Nc1ccc(Cl)cc1Cl,-17%[38.3 µM],-6%,u,14µM*,9%
Cc1c(NS(=O)(=O)c2ccccc2)cc(Cl)c(O)c1C,15%[38.3 µM],1%,32µM*,22µM*,22%
Cc1cc(C(=O)CCl)c(C)n1-c1ccon1,23%,-2%,x,0.63µM*,x
COc1ccc(CCNC(=O)C(=O)N2CCCC2)cc1OC,-5%,6%,x,-1%,x
COCCNc1c2c(nc3c(-c4ccccc4)c(C)nn13)CCCC2,15%[38.3 µM],-6%,-12%,-9%,1%
CCOC(=O)c1ccc(Nc2cc(C)nc(C)c2C(=O)OCC)cc1,22%[38.3 µM],-3%,-5%,2%,6%
CCN(CCCCN1C(=O)c2ccccc2C1=O)c1ccc2c(c1)C(=O)N(C)C2=O,-3%[38.3 µM],-2%,10µM*,u,-6%
O=C1C2C3CCC(C3NCc3ccccc3)C2C(=O)N1Cc1ccccc1 (centres undefined),14%[38.3 µM],-6%,-14%,u,-6%
S=C1NC2=C(CCC/C2=C\c2ccccc2)C(c2ccccc2)N1 (centres undefined),2%,1%,22µM*,0.63µM*,u
Cc1ccc(-n2c(C)cc(C(=O)COC(=O)C3=NNC(=O)CC3)c2C)cc1,31%[38.3 µM],0%,0%,15%,-4%
C=CCN1C(=O)/C(=C2\SC(N3CCOCC3)=NC2=O)c2cc(Br)ccc21,23%[38.3 µM],-5%,-15%,3.5µM*,-13%
N#CNC(N)=Nc1ccc(Cl)cc1,3%,-9%[7.66 µM],-18%,u,x
Cc1c(Cl)cccc1NC(=O)c1cc(-c2ccccc2O)n[nH]1,40%[38.3 µM],0%,13µM*,11%,u
OCc1c(Cl)nc2ccccn12,-3%,-1%,x,7%,6%[46 µM]
COc1ccc(C(=O)O/N=C(/C)c2cccs2)cc1,16%[38.3 µM],13µM*,-9%,-2%,6%
O=C(NNC(=O)c1ccc(Cl)cc1Cl)Nc1ccccc1,-2%,-4%,-5%,6%,-9%
CN(C)CCCCSC(=N)N,6%,1%,2%,25µM*!,u
COc1ccc2[nH]cc(CCNc3ccnc(-c4ccc(N(C)C)cc4)n3)c2c1,-2%,x,x,u,u
COc1ccccc1-c1ccc2ncnc(N(C)C)c2c1,20%,-4%,14µM*,-8%,u
O=S(=O)(NCCc1csc2nc(-c3ccc(F)cc3)nn12)c1ccc2c(c1)OCCO2,x,x,x,x,13%[46 µM]
COc1nc(C)nc2c1sc(=S)n2C,22µM*,-8%,-13%,5%,u
CC12C(=O)N(c3ccc(C(=O)N4CCOCC4)cc3)C(=O)C1C1c3ccccc3C2c2ccccc21 (centres undefined),0%,-1%,-22%,3%,3%
COc1cccc(CC(=O)N2CCc3nc(-c4ccc(OC)cc4C)c4c(c3C2)CO[C@@H](c2ccccc2)C4)c1,5%,-4%[7.66 µM],-11%,4µM*,u
CC(=O)Nc1cccc(-c2csc(NCc3ccco3)n2)c1,31%[38.3 µM],-4%,-24%,13µM*,-4%
CCn1c(SCc2cccc(F)c2)nc2c(c1=O)SCC2,11%,5%,x,14µM*,x
CCN(CC)C(=O)C1CCCN(c2ccc([N+](=O)[O-])cc2/C=N/NC(=O)c2cccc(O)c2)C1 (centres undefined),57%[38.3 µM],-3%,-26%,28µM*,-3%
O=C(CN1CCN(c2ccc(O)cc2)CC1)NC(c1ccccc1)c1ccccc1,2%,-4%,u,13µM*,-6%
